From PubChem BioAssay (Tox21) come the findings set out here.

Inconclusive results are not listed. Values without a mark were called inactive. The source made the active and inactive calls. Calls come from the whole dose curve; as a rule, active = well fitted inhibition curve with a large enough effect in the repeat runs; inconclusive = weak or mixed curves, or effect the other way; inactive = no such curve, though single readings can be large or run the other way.
% is set by controls: 0 for no effect and ±100 for the full control effect; potency is the fitted concentration of half-maximal effect.

This test concerns the target Nuclear receptor ROR-gamma (Homo sapiens) (UniProt P51449). Kind of test: qHTS assay to identify small molecule antagonists of the retinoid-related orphan receptor gamma (ROR-gamma) signaling pathway (AID 1159521; note: nearly all actives have a fitted effect of over 50% in size; for activity change, negative = inhibition: top concentration of the series differs between compounds). Conditions: Tet-on RORgamma CHO cells, RORE-luciferase, 16 h; series mostly up to 92.4 µM; activity change, negative = inhibition: at the top concentration. From the text:
U.S. Tox21 Program National Center for Advancing Translational Sciences [NCATS] NIH Chemical Genomics Center [NCGC] U.S. Environmental Protection Agency [EPA] National Institutes of Environmental Health Sciences [NIEHS] National Toxicology Program [NTP] U.S. Food and Drug Administration [FDA] Tox21 Assay Overview: Nuclear steroid hormone receptors are involved in many biological processes including inflammatory responses, cell proliferation, and apoptosis. Environmental factors or compounds disrupting these nuclear receptor pathways and gene expression may promote susceptibility to immunotoxicants and autoimmune diseases. One important group of these expression factors are the retinoid-related orphan receptors. To assess compounds that may interfere with the retinoid-related orphan receptor gamma (ROR-gamma) transcription factor, a cell-based luciferase assay was used. The CHO cell-based assay utilizes a TET-inducible ROR expression factor and ROR response element-LUC reporter gene. Reporter gene activity was induced using Doxycycline Hyclate and measured after 16 hr incubation. Tet-on ROR gamma CHO cells were used to screen against the Tox21 10K compound library for ROR gamma antagonists by quantification of decreased reporter gene activity in terms of decreased luminescence.
Tox21 Assay Protocol Summary: Tet-on ROR gamma CHO cells were dispensed at 1,000 cells in 4 uL of culture medium per well into white wall/solid bottom 1536-well plates using a Multidrop Combi (Thermo Scientific, Waltham, MA) dispenser. Following incubation at 37 C and 5% CO2 for 4 hr, 23 nL of compounds dissolved in DMSO, positive controls or DMSO only were transferred by a Pintool station (Kalypsys, San Diego, CA) and after 2 hr incubation at 37 C, one ul of 1 uM (final concentration) of Doxycycline Hyclate was added to all the wells by using a Flying Reagent Dispenser (FRD) (Aurora Discovery, San Diego, CA). After 16 hr incubation at 37 C and 5% CO2, 5 uL of ONE-Glo reagent (Promega Corporation, Madison, WI) was added to each assay plate using FRD. After 30 min incubation at room temperature, luminescence was quantified on a ViewLux plate reader (Perkin Elmer, Waltham, MA).
(In general: qHTS replaces the single test concentration by a dilution series.)
In the case of `Cc1ccc(S(=O)(=O)C(I)I)cc1`, the Potency was 6.11 µM (active).

In the case of `CC1(C)[C@H](C(=O)OCc2cccc(Oc3ccccc3)c2)[C@@H]1C=C(Cl)Cl`, the “activity change, negative = inhibition” value was 3.89%.

As for `CCC(=O)OC/C=C(\C)CCC=C(C)C`, the “activity change, negative = inhibition” value is 4.12%.

Consider `O=C1CCC(=O)N1`, for which the “activity change, negative = inhibition” value was 12.4%.

With `CCc1cccc(C)c1N(C(=O)C(=O)O)C(C)COC` (stereo not given), the “activity change, negative = inhibition” value is -1.82%.

For `N#CCCOCCC#N`, the “activity change, negative = inhibition” value was -23.4%.

Take `CCCCCc1ccc(O)cc1`: the “activity change, negative = inhibition” value was 2.54%.

Take `CC(=O)Nc1ccc(N=Nc2cc(C)ccc2O)cc1`: the “activity change, negative = inhibition” value was 69.8%.

With `CCOc1nc(F)cc2nc(S(=O)(=O)Nc3c(Cl)cccc3C(=O)OC)nn12`, the “activity change, negative = inhibition” value is -4%.

For `CC1CCC(C(C)(C)O)CC1` (stereo not given), the “activity change, negative = inhibition” value was 7.98%.

With `C=C1CC[C@H]2O[C@]2(C)CC[C@@H]2[C@@H]1CC2(C)C`, the “activity change, negative = inhibition” value is 11.6%.

`CCCC(C)C=O` (stereo not given): the “activity change, negative = inhibition” value is 4.67%.

As to `CCCCNc1ccc(NCCCC)c2c1C(=O)c1ccccc1C2=O`, the activity change, negative = inhibition was -8.88% [at 19 µM].

As for `O=C1OC2(c3ccccc31)c1ccc(O)c(Br)c1Oc1c2ccc(O)c1Br`, the “activity change, negative = inhibition” value is -14.6%.

Consider `COc1cc2ncnc(Nc3cccc(Cl)c3)c2cc1OC`, for which the activity change, negative = inhibition is -11.5% [at 19 µM].

As to `CC(=O)[C@]1(O)Cc2c(O)c3c(c(O)c2[C@@H](O[C@H]2C[C@H](N)[C@H](O)[C@H](C)O2)C1)C(=O)c1ccccc1C3=O`, the “activity change, negative = inhibition” value is 196% [at 42.5 µM].

`[Cl][Sc]([Cl])[Cl]`: the “activity change, negative = inhibition” value is 10.1%.

As to `NCc1cccc(C2CCN(C(=O)c3ccc(C#Cc4ccccc4F)o3)CC2)c1`, the Potency was 34.4 µM (active).

Consider `Cc1ccc2sc3cccc(C)c3c2c1`, for which the “activity change, negative = inhibition” value is 27.2%.

In the case of `CCCCCCCCOC(=O)c1cc(O)c(O)c(O)c1`, the Potency is 1.93 µM (active).

Regarding `CCC(C)(C)c1ccc(CC(C)CN2C[C@@H](C)O[C@@H](C)C2)cc1` (stereo not given in full), the “activity change, negative = inhibition” value was -3.86% [at 42.5 µM].

Turning to `CC(C)(C)C1=CC(=O)C(C(C)(C)C)=CC1=O`, the Potency was 10.6 µM (active).

Turning to `C=C(C)C1CCC(C)CC1O` (stereo not given), the “activity change, negative = inhibition” value was 19%.

With `N#Cc1ccc(C/C(=N/NC(=O)Nc2ccc(OC(F)(F)F)cc2)c2cccc(C(F)(F)F)c2)cc1`, the “activity change, negative = inhibition” value is -24.1%.

On to `CCN(CC)c1ccc2c(c1)Oc1cc(N(CC)CC)ccc1C21OC(=O)c2ccccc21`, for which the “activity change, negative = inhibition” value was -3.16% [at 42.5 µM].

For the compound `NC(=O)C1CO1` (stereo not given), the “activity change, negative = inhibition” value is 2.51%.

Regarding `CCCCCCCCSCc1cc(C)c(O)c(CSCCCCCCCC)c1`, the Potency is 61.1 µM (active).

As to `COc1cc(OC)nc(NC(=O)NS(=O)(=O)Nc2ccccc2C(=O)N(C)C)n1`, the “activity change, negative = inhibition” value is -0.518%.

For `ClC(c1ccccc1)(c1ccccc1)c1ccccc1`, the “activity change, negative = inhibition” value is -2.14%.

Consider `CC(C)(c1ccc(Oc2ccc(N)cc2)cc1)c1ccc(Oc2ccc(N)cc2)cc1`, for which the Potency was 61.1 µM (active).

As for `NC(=O)c1ccccc1Cl`, the “activity change, negative = inhibition” value is 36.6%.

For `Nc1ccc(Cl)c([N+](=O)[O-])c1`, the Potency is 38.6 µM (active).

Regarding `CCN(CCC#N)c1ccc(N=Nc2ccc([N+](=O)[O-])cc2)cc1`, the “activity change, negative = inhibition” value was 60.6%.

For the compound `Nc1cc([N+](=O)[O-])cc(Cl)c1O`, the “activity change, negative = inhibition” value is -23.4%.

Consider `CCCOC(=O)c1ccc(O)cc1`, for which the “activity change, negative = inhibition” value was 48%.

As for `SC1CCCCC1`, the “activity change, negative = inhibition” value is 22.2%.

For `COc1cc([C@@H]2c3cc4c(cc3[C@@H](O[C@@H]3O[C@@H]5CO[C@@H](C)O[C@H]5[C@H](O)[C@H]3O)[C@H]3COC(=O)[C@H]23)OCO4)cc(OC)c1O`, the Potency was 27 µM (active).

`NCc1ccco1`: the “activity change, negative = inhibition” value was 7.18%.

For `CCCCCCCCCC[N+](C)(CCCCCCCCCC)CCC[Si](OC)(OC)OC`, the Potency was 21.7 µM (active).

With `CN1CC[C@H](c2c(O)cc(O)c3c(=O)cc(-c4ccccc4Cl)oc23)[C@H](O)C1`, the Potency was 0.298 µM (active).
